Sampled rows, rich in hits. Any-hit rate of the full collection: about 19%.
DT40 TDP1 CPT = growth inhibition of DT40 Tdp1-/-;hTDP1 cells with camptothecin (screen for TDP1 inhibitors) | chicken DT40 Tdp1-/-;hTDP1 cells + 20 nM CPT, ATP luminescence, 48 h | 420,000 tested, 12% active | Potency, µM (series often up to 46.2 µM), without a hit: top-dose activity change, negative = growth inhibition, usual class: inhibitors; further: potency means the concentration at half of the fitted maximal effect; on the % scale 0 is the no-effect control and ±100 the full control effect; nearly all actives have a fitted effect of over 55% in size
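Cell growth measured by CellTiter-Glo luminescence after a minimum 48 h, 37 C compound exposure with 20 nM CPT in Tdp1-knockout DT40 cells stably expressing hTDP1, seeded 400/well; qHTS titration format.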
Chronic BCR inh = chronic active BCR signaling inhibition; ABC-DLBCL IkBa-CBG/CBR reporter, luminescence ratio, 4 h; Potency, µM (highest dose often 46.1 µM), for the others: at the highest dose activity change, negative = inhibition, most hits filed as inhibitors; 340,000 tested, 0.05% active; active means well fitted inhibition curve with a large enough effect in the signal ratio, with a control signal flat, not every such curve was filed as active; inconclusive means small, poorly fitted or top-dose-only effect, or effect the other way, or a change in a side signal; the % refers to the signal ratio;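 further: potency means the concentration at half of the fitted maximal effect; plate controls were basal doxycycline-induced cells for no effect and cells given 10 µM MG132 for full effect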
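TMD8 ABC-DLBCL cells carrying doxycycline-inducible green luciferase fused to IkappaBalpha plus unfused red luciferase were exposed to compounds (up to 46 uM) for 4 hrs at 37C. Activity came from the overlap-corrected green/red luminescence ratio.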
DT40 TDP1 no CPT = qHTS for Inhibitors of human tyrosyl-DNA phosphodiesterase 1 (TDP1): qHTS in cells in absence of CPT; DT40 Tdp1-/- hTDP1 cells, no CPT, ATP luminescence, 48 h; Potency, µM (doses to about 46.2 µM), without a hit: at the top dose activity change, negative = growth inhibition, usual class: inhibitors; 420,000 tested, 15% active; AID 686978, 2013; further: potency means the concentration at half of the fitted maximal effect; on the % scale 0 is the no-effect control and ±100 the full control effect; nearly all actives have a fitted effect of over 55% in size
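DT40 Tdp1-/-;hTDP1 cells, no CPT (DMSO vehicle only), 400 cells/well; compounds pin-transferred; ≥48 hr, 37 °C; CellTiter-Glo 30 min RT dark, luminescence read.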
SW480 rerep = inducers of DNA re-replication in SW480 colon cancer cells; SW480 DNA re-replication, Hoechst DNA content imaging, 48 h; Potency, µM (top dose mostly 46.1 µM), for the others: at the highest dose re-replication activation, usual class: activators; 340,000 tested, 1.8% active; further: potency means the concentration at half of the fitted maximal effect; % of control where 0% means no effect; nearly all actives have a fitted effect of over 55% in size
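SW480 cells exposed to compounds for 48 hr at 37 C, 5% CO2, then Hoechst-stained 40 min. Nuclear DNA content imaged by fluorescence scanning (405 nm excitation, 500-530 nm emission); re-replication scored as increased high-intensity nuclei.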
MCF10A rerep = inducers of DNA re-replication in MCF 10A breast cells; MCF 10A DNA re-replication, Hoechst nuclear intensity, 48 h; Potency, µM (doses to about 46.1 µM), without a hit: top-dose activity, positive = re-replication, hits mostly activators; 350,000 tested, 2.9% active; AID 624296; further: potency means the concentration at half of the fitted maximal effect; % of control where 0% means no effect; nearly all actives have a fitted effect of over 50% in size
IL1B secr inh = inflammasome signaling inhibition, IL-1 beta readout. THP-1 LPS/ATP IL-1B secretion, AlphaLISA, 16 h; stronger effect = lower value. activity change, % at 57.5 µM. 360,000 tested, 4.7% active; in the data active means activity change below about -50%; inconclusive means mostly about -30% to -49%; further: on the % scale 0 is the no-effect control and ±100 the full control effect
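THP-1 cells pretreated 1 hr with compounds (up to 57.5 uM final), then stimulated with LPS (250 ng/mL final) plus ATP (1.25 mM final); secreted IL-1B measured by AlphaLISA after 16 hr, decreased signal indicating inhibition.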
* marks the source's active call; other numbers are inactive results; ? = inconclusive; · = no result given; [ ] = dose if it differs, or a comment. Unless noted, the call rests on the fitted dose curve; in most records, active means well fitted curve in the direction sought with a large enough effect; inconclusive means small, poorly fitted or top-dose-only effect, or another doubt; inactive means no such curve, though single readings can be large; an effect the other way counts as inactive or inconclusive.

SMILES | DT40 TDP1 CPT | Chronic BCR inh | DT40 TDP1 no CPT | SW480 rerep | MCF10A rerep | IL1B secr inh
Cc1cc(C(=O)N2CCN(c3cc(Cl)ccc3C)CC2)c2c(C)nn(-c3ccccc3)c2n1 | 21µM* | · | ? | · | · | ·
COc1cc(=O)n2c(c1C(=O)NCc1ccc3c(c1)OCO3)CCN(C(=O)c1cccc(F)c1)CC2 | 0% | · | 5% | · | · | ·
CSc1nnc(CCNC(=O)c2ccccc2C(F)(F)F)n1-c1ccc(F)cc1 | 18%[9.04 µM] | · | -7% | · | · | ·
COc1ccc(OCCCC(=O)Nc2ccc3c(c2)OCCO3)cc1 | ? | 0% | -17% | 27% | 21µM* | -4
COc1ccc(S(=O)(=O)N2CCOCC2)cc1NC(=O)C1CCN(S(=O)(=O)c2ccc(Cl)cc2)CC1 | -3% | · | -12% | 4% | 6% | 0
COc1ccc(NCC(=O)Nc2ccc(Cl)cc2C)c(OC)c1 | ? | ? | 29µM* | 16µM* | 10% | ?
CCOC(=O)c1cccc(NC(=O)CC(c2ccc(F)cc2)N2Cc3ccccc3C2=O)c1 (configuration not stated) | ? | · | 26µM* | · | · | ·
CC(OC(=O)c1ccccc1OCC(=O)Nc1ccc(Br)cc1)C(=O)NC1CCCC1 (configuration not stated) | 8.9µM* | · | 10µM* | · | · | ·
Cc1ccc2c(c1)C(c1ccc(F)cc1)N(C(=O)c1ccc(S(=O)(=O)N3CCCCC3)cc1)CC(=O)N2 (configuration not stated) | 18µM* | · | ? | · | · | ·
Cc1ccc([N+](=O)[O-])cc1NC(=O)C(Sc1ccccc1)c1ccccc1 (configuration not stated) | ? | 2% | 16µM* | 5% | -4% | 24
COc1ccc([N+](=O)[O-])cc1C(=O)Nc1ccc(Cc2ccncc2)cc1 | -12% | ? | ? | -17% | 9% | 2
CCC(CC)NC(=O)c1cc2c(C)nn(Cc3ccccc3Cl)c2s1 | 23µM* | ? | ? | ? | ? | -19
COc1ccc(NC(=S)N2CCC3CC2c2cc(-c4ccc5c(c4)OCO5)ccc23)c(OC)c1 (configuration not stated) | ? | · | ? | · | · | 17
CCN1CCN(Cc2nc3c(c(=O)[nH]c(=O)n3C)n2Cc2ccccc2Cl)CC1 | -10% | -3% | -16% | -6% | -7% | 4
COc1ccc(CCNS(=O)(=O)c2cc(-c3onc(C)c3C)ccc2OC)cc1OC | -24% | · | ? | · | · | ·
COc1ccc(Br)cc1CN(C)CC(O)COc1ccc(Br)cc1 (configuration not stated) | ? | -21% | ? | ? | ? | -85*
CC(=O)Nc1ccc(S(=O)(=O)N(Cc2ccccc2)Cc2ccccc2)cc1 | ? | · | 16µM* | · | · | ·
COc1ccc(C(=O)CSc2nc(C)cc(C)c2C(=O)Nc2ccccc2C)cc1 | ? | · | 15µM* | · | · | ·
Cc1ccc(C(c2sc3nc(-c4ccco4)nn3c2O)N2CCCC2)cc1 (configuration not stated) | 8% | 11% | 1% | · | · | ·
COc1ccc(Cl)cc1Nc1cc(C)nc2nc(-c3ccccc3C)nn12 | 6% | · | -5% | · | · | ·
CCc1cccc(NC(=O)CC(c2ccc(OC)cc2)N2Cc3ccccc3C2=O)c1 (configuration not stated) | 21µM* | · | 16µM* | · | · | ·
CCOC(=O)/C=C1\SCC(=O)N1CC(=O)Nc1cc(S(=O)(=O)N(C)C)ccc1C | -2% | 1% | -12% | -5% | -1% | 3
COc1ccc(OC)c(CNC(=O)c2cnc3c(C)cccn3c2=O)c1 | 4% | -11% | 4% | · | · | ·
COc1cc(CN2CC(=O)N(c3cc(Cl)ccc3C)C2=S)cc(OC)c1OC | 21µM* | 2% | 21µM* | -19% | 6% | 9
COc1cc2c(cc1OC)C1N(CC2)C(=O)CCC12C(=O)CCCC2=O (configuration not stated) | 10%[9.04 µM] | · | -4%[9.04 µM] | · | · | ·
SMILES | DT40 TDP1 CPT | Chronic BCR inh | DT40 TDP1 no CPT | SW480 rerep | MCF10A rerep | IL1B secr inh
C/C=C/C(=O)N[C@@H]1c2ccccc2CC[C@@H]1OCc1ccccc1 | -11% | 0% | -15% | -2%[9.22 µM] | 14% | -29
O=C(c1ccc(Cl)c(S(=O)(=O)N2CCCC2)c1)N1CCN(c2ccc(F)cc2)CC1 | ? | 0% | 13µM* | -3% | ? | -24
Oc1ccc(N=Nc2n[nH]c(-c3ccc(Cl)cc3)n2)cc1 | ? | ? | 16µM* | 1% | ? | 0
CCCc1nc(SCC(=O)NC2CCCC2)c2ccccc2n1 | ? | ? | ? | -16% | ? | -58*
COc1ccc(Cl)cc1NC(=O)CN(C)C1CCS(=O)(=O)C1 (configuration not stated) | -21% | -12% | ? | -4% | 1% | -7
Cc1cc(Oc2ccccc2)nc(SCC(N)=O)n1 | -3% | 4% | -13% | -3% | -3% | 11
NCCNc1cccc2ccccc12 | ? | · | ? | 0% | 5% | ·
COc1ccc(C2CC(c3ccccc3)=NN2C(=O)c2cccs2)cc1 (configuration not stated) | 23µM* | 11% | ? | 3% | 14% | -23
Cc1ccc(NC(=O)CC2SC3=NCCCN3C2=O)c(C)c1 (configuration not stated) | 9.2µM* | -27% | 16µM* | ? | ? | 0
O=C(CSc1oc(-c2ccccc2)nc1S(=O)(=O)c1ccc(Cl)cc1)NC1CCCCC1 | -3% | · | -14% | · | · | ·
Cc1cc(C(=O)NCc2nnc3n2CCN(Cc2ccc4c(c2)Cc2ccccc2-4)CC3)c(C)o1 | ? | · | 16µM* | · | · | ·
COc1cc(NC(=O)c2cccs2)c(OC)cc1NC(=O)Nc1ccc(F)cc1 | ? | 9% | 23µM* | -11% | 16% | -15
